# Screening results as filed in PubChem.
# An excerpt weighted towards active compounds, which were near 1.3% of everything screened.
# RAD52 anneal inh: blocks human RAD52 DNA annealing; P43351; AID 651710; recombinant RAD52 DNA annealing, FRET fluorescence; 0.46% of 360,000 active; inhibition, % at 18.7 µM;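 active = every replicate showing at least 50% inhibition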
# Target sequence (P43351 whole entry, looked up): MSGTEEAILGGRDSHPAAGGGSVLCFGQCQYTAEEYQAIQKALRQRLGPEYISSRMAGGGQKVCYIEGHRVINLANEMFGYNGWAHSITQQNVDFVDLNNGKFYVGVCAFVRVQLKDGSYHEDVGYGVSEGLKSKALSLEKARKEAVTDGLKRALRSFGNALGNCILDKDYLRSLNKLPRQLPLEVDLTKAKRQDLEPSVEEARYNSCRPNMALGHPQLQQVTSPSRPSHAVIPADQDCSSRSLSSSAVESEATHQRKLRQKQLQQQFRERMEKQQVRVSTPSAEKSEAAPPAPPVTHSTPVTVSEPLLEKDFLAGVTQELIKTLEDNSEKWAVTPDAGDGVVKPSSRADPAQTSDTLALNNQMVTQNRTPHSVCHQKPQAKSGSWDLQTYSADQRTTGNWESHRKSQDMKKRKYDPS
# UBC13 inh: human UBC13 polyubiquitination inhibition; P61088; UBC13 polyubiquitin chain formation, TR-FRET; inhibition, % at 20 µM; 0.47% of 330,000 active; AID 485273; in the data active = inhibition above about 45%, passing the limit was not always enough
# Target sequence (P61088 whole entry, looked up): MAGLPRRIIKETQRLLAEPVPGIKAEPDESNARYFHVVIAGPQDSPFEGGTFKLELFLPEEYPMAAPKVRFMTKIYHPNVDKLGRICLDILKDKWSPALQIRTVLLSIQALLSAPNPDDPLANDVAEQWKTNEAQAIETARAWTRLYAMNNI
# FID counter: displaces DNA intercalator in HCV helicase counter-screen; DNA fluorescent intercalator displacement, fluorescence; inhibition, % at 7.9 µM; 0.17% of 290,000 active; AID 1845; in the data active = inhibition above about 37%;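 also: 0% = vehicle and 100% = reference compound; higher means more ethidium bromide displaced from hairpin DNA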
# RAD54 branch: RAD54 (human) branch migration inhibition; Q92698; inhibition, % at 10.4 µM; 0.14% of 360,000 active; RAD54 Holliday junction branch migration, FAM/BHQ fluorescence;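 active = mean normalized replicate activity at least 40 and at least half of replicates scoring 40 or more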;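 also: 0% = median of neutral control wells and 100% = median of positive control wells; inhibitors cause a drop in the FAM fluorescence signal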
# MIN6 prolif-1: inducers of beta-cell replication in MIN6 cells. 0.29% of 330,000 active. MIN6 cells proliferation, ATPlite luminescence, 48 h; cells starved in 0.2% serum; 100% = growth in 10% serum. proliferation, % at 10 µM;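 active = compounds whose signal lies at least 3.5 SD above the mean of all wells on their plate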;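 also: 0% = DMSO-treated cells in low-serum medium and 100% = 10% serum control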
# PREPL inhibitor: human PREPL enzyme inhibition. 0.68% of 320,000 active. inhibition, % at 5.96 µM. AID 2751. recombinant PREPL, fluorescence polarization activity-based probe. Q4J6C6; in the data active = inhibition above about 43%;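 also: 0% = enzyme with DMSO and 100% = wells lacking enzyme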
# MIN6 prolif-2: confirmation of inducers of beta-cell replication in MIN6 cells; shares compounds with MIN6 prolif-1; MIN6 beta-cell proliferation, ATPlite luminescence, 48 h; cells kept in 0.2% serum; scaled between 0.2% and 10% serum; proliferation increase, % at 50 µM; 920 tested, under 10 active; AID 463095;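 active = proliferation increase above 40% at any of the four tested concentrations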
# * = called active by the depositor; . = not tested or not shown; ! = repeats disagree.
SMILES,RAD52 anneal inh,UBC13 inh,FID counter,RAD54 branch,MIN6 prolif-1,PREPL inhibitor,MIN6 prolif-2
COc1ccccc1NC(=O)CSc1c2c(nc3ccccc13)CCC2,.,2.5,-27.2,.,8.4*,1.7,-6.3
COc1ccccc1S(=O)(=O)N[C@H]1CC[C@H](CCNC(=O)C2CCOCC2)O[C@@H]1CO,-6.8,.,.,-1.2,.,.,.
C/C(=N\NC(=O)C1CC1)c1ccccc1O,5.1,-15.0,0.9,5.6,11.3*,5.4,-2.5
C[C@H]1CN([C@@H](C)CO)C(=O)Cc2cc(NC(=O)CCCN(C)C)ccc2O[C@H]1CN(C)Cc1ccc(-c2ccccc2)cc1,48.6,.,.,.,.,.,.
CC(O)CNc1ccc(-c2n[nH]c(=O)c3ccccc23)cc1[N+](=O)[O-] (stereo not given),-18.4,-101.7,-7.6,-7.2,-1.4,17.6,.
CC(C)NC(=O)N(C)C[C@H]1OCCCC[C@@H](C)Oc2ccc(NC(=O)c3ccccc3)cc2C(=O)N([C@@H](C)CO)C[C@@H]1C,5.7,.,.,-5.7,.,.,.
CC1CN(c2nc(N(C)c3ccccc3)nc(N)c2[N+](=O)[O-])CC(C)O1 (stereo not given),2.4,-0.1,-38.7,.,8.7*,2.2,-2.9
Cc1ccc(-c2cc(C(F)F)n3ncc(C(=O)N4CCCc5ccccc54)c3n2)cc1,.,5.0,-0.4,-9.7,7.8*,1.6,-1.7
C=C[C@@]1(C)CC(=O)[C@]2(O)[C@@]3(C)[C@@H](O)CCC(C)(C)[C@@H]3[C@H](O)[C@H](OC(C)=O)[C@@]2(C)O1,3.5,3.6,.,0.4,16.8*,22.1,5.6
Nc1ccc[n+](Cc2ccccn2)c1,.,3.6,-3.0,2.8,4.9*,-3.6,1.1
CC1(C)Cc2cccc(OCC(=O)Nc3ccccc3F)c2O1,0.0,2.5,.,6.1,14.7*,20.3,-4.7
COc1nc(-c2ccncc2)nc2ccccc12,.,1.6,-7.0,7.4,6.2*,-1.7,-5.0
CC(C)NC(=O)N(C)C[C@@H]1OCCCC[C@@H](C)Oc2ccc(NS(=O)(=O)c3ccc(F)cc3)cc2C(=O)N([C@@H](C)CO)C[C@H]1C,11.8,.,.,0.6,.,.,.
Cc1ccc(NC(=O)CCC(=O)N/N=C/c2coc3ccc(F)cc3c2=O)cc1,-18.1,23.1,.,7.9,10.6*,-8.3,-5.5
C[C@@H]1CN([C@H](C)CO)C(=O)c2cc(-c3cccnc3)cnc2O[C@H]1CN(C)C(=O)Nc1ccc2c(c1)OCO2,9.8,.,.,0.9,.,.,.
Cn1c(-c2nonc2N)nc2ccccc21,-5.5,2.2,0.1,-1.8,-2.2,2.8,.
CCOc1ccccc1-n1c(SCC(=O)N2CCCc3ccccc32)nnc1-c1cccnc1,.,9.5,-29.8,.,6.6*,3.1,-2.5
CSc1cccc(NC(=O)CNC(=O)C2CCCCC2)c1,-9.6,0.5,-13.0,-5.8,11.3*,2.7,-1.1
CCCCNC(=O)c1cn(CC)c2cc(N3CCN(C)CC3)c(F)cc2c1=O,-4.6,11.0,11.4,7.0,-1.8,-2.7,.
C[C@H](CO)N1C[C@H](C)[C@H](CN(C)S(=O)(=O)c2ccc(Cl)cc2)OCCCC[C@H](C)Oc2ccc(NS(=O)(=O)c3ccc(Cl)cc3)cc2C1=O,.,.,.,-10.0,.,.,.
O=C(Nc1ccc(Cl)cc1)c1cc(S(=O)(=O)N2CCOCC2)cs1,.,3.9,-3.0,12.7,-5.6,-1.5,.
COc1ccc(NC(=O)CSc2c3c(nc4ccccc24)CCCC3)c(OC)c1,.,15.4,-30.6,5.4,0.0,4.7,.
CC1=C(C(=O)Nc2ccccc2)C(c2ccncc2)C(C#N)=C(SCC(=O)NC2CC2)N1 (stereo not given),.,1.8,-6.9,.,8.3*,-1.9,2.5
N#C[C@H]1[C@@H](c2ccccc2)[C@@H](CO)N1S(=O)(=O)Cc1ccccc1,13.4,.,.,3.5,.,.,.
Cc1ccc(NC(=O)CN(C)C(=O)CNC(=O)c2cccs2)cc1,-4.0,-6.2,.,-9.7,11.8*,-6.6,-3.1
SMILES,RAD52 anneal inh,UBC13 inh,FID counter,RAD54 branch,MIN6 prolif-1,PREPL inhibitor,MIN6 prolif-2
Cc1ccc(-c2nc(Nc3cccc(O)c3)c3ccccc3n2)cc1,-20.3,16.7,12.2,14.4,-7.0,3.2,.
Cc1cccc(S(=O)(=O)Nc2nc3ccccc3nc2Nc2cccc(C(=O)O)c2)c1,-49.4,9.1,-23.5,-0.3,6.6*,-6.0,-4.7
Cc1ccccc1N=Nc1c(N)n[nH]c1N,-17.6,-12.8,-1.2,9.8,7.2*,.,-3.9
Cc1ccc(NC(=O)c2ccc(C)c(S(=O)(=O)N3CCOCC3)c2)nc1,-7.8,-3.5,.,-4.8,12.9*,-2.4,-3.4
CCOC(=O)c1c(S(=O)(=O)NCC(=O)Nc2ccccc2OC)c(C)n(C)c1C,-8.6,5.8,-19.6,-7.3,12.7*,3.0,2.0
Cc1cccc(N2C(=O)c3ccc(C(=O)Nc4ccccn4)cc3C2=O)c1,-6.8,-3.9,-21.4,-2.0,-3.1,7.5,.
O=C(CCN1CCCCC1)NCC[C@H]1CC[C@@H](NC(=O)C2CCCCC2)[C@H](CO)O1,-7.6,.,.,.,.,.,.
COc1ccc(NC(=O)CS(=O)c2ccc(F)cc2)cc1 (stereo not given),-8.7,3.6,-3.4,-16.9,12.4*,3.4,-1.3
C[C@@H]1CN([C@H](C)CO)C(=O)c2cc(-c3ccncc3)cnc2O[C@H]1CN(C)Cc1cccnc1,-0.7,.,.,0.2,.,.,.
CCCN1C2=C(C(=O)CC(C)(C)C2)C(c2ccc(F)cc2)C2=C1c1ccccc1C2=O (stereo not given),.,4.5,0.9,-10.4,-4.5,18.5,.
CC(C)NC(=O)Nc1ccc2c(c1)C(=O)N([C@@H](C)CO)C[C@@H](C)[C@@H](CN(C)S(=O)(=O)c1cn(C)cn1)O2,9.7,.,.,2.8,.,.,.
CCCNC(=O)N1CCC2(CC1)CN(C(C)=O)[C@H](CO)c1[nH]c3cc(OC)ccc3c12,3.2,.,.,.,.,.,.
COCCCNc1nc(N)c([N+](=O)[O-])c(NCc2ccccc2)n1,-15.1,5.8,-18.1,-11.6,0.3,-17.2,.
COc1ccc(C)cc1NC(=O)c1cc2c(s1)CCC2,.,6.0,-7.0,8.7,-3.1,-4.8,.
Nc1ncnc2c1ncn2[C@H]1C[C@H](O)[C@@H](COP(=O)(O)O)O1,0.6,-1.2,-0.3,6.4,12.9*,2.8,-0.1
CC(=O)NC[C@H]1[C@@H](c2ccc(C#C[C@@H](C)O)cc2)[C@@H](CO)N1Cc1ccccn1,-9.3,.,.,.,.,.,.
C=CCNC(=O)c1c2c(nc3ccccc13)-c1ccccc1CC2,.,-7.4,-8.1,1.7,7.0*,2.0,-3.8
COC(=O)c1sccc1NC(=O)c1ccc(OC)cc1OC,.,23.3,6.0,-1.2,7.8*,-1.7,-3.1
COc1ccc(OC)c(NC(=O)CCn2cccc2)c1,.,5.5,1.6,-9.8,7.5*,-0.2,-1.3
